Screens: PubChem, several laboratories
IDE act: boosts human insulin-degrading enzyme activity in HEK cells; P14735; FAbeta-B cleavage, fluorescence polarization; 0% vehicle, 100% cell-free pure enzyme wells; activation, % at 5.96 µM; hit rate 0.073% among 340,000;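 active means activation above the mean of all tested compounds plus 3 SD, set per screening campaign, cut at about 17% in these data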
Target sequence (P14735 whole entry, looked up): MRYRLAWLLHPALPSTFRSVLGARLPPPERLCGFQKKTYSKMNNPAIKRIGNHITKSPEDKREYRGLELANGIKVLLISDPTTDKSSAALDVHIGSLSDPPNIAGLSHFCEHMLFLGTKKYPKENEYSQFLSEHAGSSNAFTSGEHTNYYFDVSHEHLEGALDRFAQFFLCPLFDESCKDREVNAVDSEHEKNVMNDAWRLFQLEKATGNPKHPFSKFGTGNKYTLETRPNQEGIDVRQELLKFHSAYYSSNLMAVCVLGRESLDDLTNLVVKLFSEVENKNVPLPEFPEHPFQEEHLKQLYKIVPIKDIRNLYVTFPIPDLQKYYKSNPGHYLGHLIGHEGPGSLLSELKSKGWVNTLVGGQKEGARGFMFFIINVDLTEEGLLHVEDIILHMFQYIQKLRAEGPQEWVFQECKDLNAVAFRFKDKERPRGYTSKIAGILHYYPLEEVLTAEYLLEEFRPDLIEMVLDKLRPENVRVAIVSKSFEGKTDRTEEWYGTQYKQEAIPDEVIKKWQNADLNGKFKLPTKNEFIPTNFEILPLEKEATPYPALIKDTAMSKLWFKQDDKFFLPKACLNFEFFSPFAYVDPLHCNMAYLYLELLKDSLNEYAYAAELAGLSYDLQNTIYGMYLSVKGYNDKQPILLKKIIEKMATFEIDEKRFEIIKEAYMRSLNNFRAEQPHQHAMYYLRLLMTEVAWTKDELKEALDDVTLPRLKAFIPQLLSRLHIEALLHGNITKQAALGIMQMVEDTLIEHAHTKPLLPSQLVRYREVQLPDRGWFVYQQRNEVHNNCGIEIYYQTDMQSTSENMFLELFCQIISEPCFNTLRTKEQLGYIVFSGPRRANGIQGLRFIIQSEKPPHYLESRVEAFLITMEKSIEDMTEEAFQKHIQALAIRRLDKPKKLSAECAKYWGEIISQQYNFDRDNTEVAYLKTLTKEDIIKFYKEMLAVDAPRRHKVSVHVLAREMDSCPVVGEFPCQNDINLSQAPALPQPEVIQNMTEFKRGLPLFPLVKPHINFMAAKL
TPT1 inh: C. albicans TPT1 enzyme inhibition; recombinant caTPT1, FP RNA substrate dephosphorylation; inhibition, % at 5 µM; hit rate 0.81% among 300,000; AID 1962;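 active means inhibition above the mean of all tested compounds plus 3 SD, set per screening campaign, cut at about 24% in these data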
HNF4A DNA FP: change in binding of human HNF4 alpha to DNA | P41235 | HNF4a-FITC DNA binding, fluorescence polarization, 1 h | activity change, % at 10 µM | hit rate 0.3% among 360,000; in the data active means activity change above about 30%, passing the limit was not always enough
IDE cell inh: inhibitors of human insulin-degrading enzyme in cells. P14735. HEK cells, FAbetaB cleavage, fluorescence polarization. inhibition, % at 5.59 µM. hit rate 0.41% among 320,000. AID 434962;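 active means percent inhibition above the average of all tested compounds plus 3 SD, set per screening campaign, cut at about 16% in these data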;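 further: IDE supplied by intact live HEK cells; FP after avidin binding of uncleaved biotin substrate so inhibition keeps polarization high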
CRFBP-R2 agonist: agonists of human CRF-binding protein/CRF-R2 receptor complex. activation, % at 13.2 µM. hit rate 0.46% among 350,000. HEK293 CRF-R2/CRF-BP, calcium dye fluorescence (FLIPR); percent of saturating CRF peptide response. AID 588473;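 active means activation of at least 50%, plus an integration ratio under a set limit after plate pattern correction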
caTPT1 confirm: TPT1 (C. albicans) inhibition, confirmation; shares compounds with TPT1 inh; recombinant caTPT1, fluorescence polarization, RNase T1 coupled; inhibition, % at 5 µM; hit rate 74% among 2,400;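 active means inhibition above the primary screen limit, the mean inhibition of all tested compounds plus 3 SD, cut at about 25% in these data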
RNase T1 inh: counter-screen for TPT1 inhibitors: inhibitors of Aspergillus oryzae RNase T1; shares compounds with TPT1 inh; RNase T1 cleavage, fluorescence polarization, 1536-well; inhibition, % at 5 µM; hit rate 83% among 2,400;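 active means inhibition above the solvent-only control well mean plus 3 SD, limit set per screening run, cut at about 23% in these data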;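 further: inhibitors block cleavage so intact labeled substrate keeps polarization high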
Of the large screens only hits and unclear results are named; the others gave an inactive call (follow-up assays come after a bar, where shown); ! = repeats disagree. Only some compounds are listed: those with a hit (about 1.4% of all), similar ones and a draw of the others.

O=C1CSc2ccc(S(=O)(=O)N3CCN(c4ccccc4F)CC3)cc2N1	TPT1 inh 28.0 | caTPT1 confirm inactive | RNase T1 inh inactive
COC(=O)[C@H]1[C@H]2C[C@@H]3c4[nH]c5cc(OC)ccc5c4CCN3C[C@H]2C[C@@H](OC(=O)c2cc(OC)c(OC)c(OC)c2)[C@@H]1OC	TPT1 inh 41 | caTPT1 confirm 45 | RNase T1 inh 58
COc1cccc(/C=N/Nc2ccc([N+](=O)[O-])cc2)c1O	TPT1 inh 37.2 | caTPT1 confirm 56.9 | RNase T1 inh 68.3
O=C(O)CCCCCN1C(=O)/C(=C\c2ccncc2)SC1=S	none
COc1cc(OC)c(OC)cc1/C=C1\CC(C)C/C(=C\c2cc(OC)c(OC)cc2OC)C1=O (configuration not stated)	TPT1 inh 74.0, HNF4A DNA FP 58.4 | caTPT1 confirm 86.6 | RNase T1 inh 94.9
CC(C)C[C@@H](CN1CCC[C@H]1CN1C(=O)C(=O)NC[C@@H]1Cc1ccccc1)N1C[C@H](Cc2ccc(O)cc2)N(CC2CCCCCC2)C(=O)C1=O	none (no result: IDE act, TPT1 inh, IDE cell inh, CRFBP-R2 agonist)
CCOC(=O)Cc1cc(=O)n(-c2nc3ccccc3s2)[nH]1	TPT1 inh 28 | caTPT1 confirm inactive | RNase T1 inh 24
O=C(NCCN1CCC(n2c(=O)[nH]c3ccccc32)CC1)c1ccccc1C(F)(F)F	none (no result: IDE act, TPT1 inh, IDE cell inh, CRFBP-R2 agonist)
COc1ccc(/C=C2\CN(Cc3ccccc3)C/C(=C\c3ccc(OC)cc3OC)C2=O)c(OC)c1	none
O=C(c1ccc(Cl)cc1)N1CCN(C(=O)C2CCCCC2)CC1	none
COc1cc(/C=C2/C(=O)NN(c3ccccc3)C2=O)cc(Br)c1O	TPT1 inh 53.6 | caTPT1 confirm 84.1 | RNase T1 inh 103.4
Nc1c(C(=O)Nc2ccc(Br)cc2)sc2nc(-c3ccco3)ccc12	TPT1 inh 24 | caTPT1 confirm 35 | RNase T1 inh 44
CN(c1ccccc1)S(=O)(=O)c1cccc(NC(=O)CN2CCCc3ccccc32)c1	TPT1 inh 37.1 | caTPT1 confirm 25.0 | RNase T1 inh 37.0
Cc1cc(C)c2nc(NC(=O)C3CSC4(C)CCC(=O)N34)sc2c1 (configuration not stated)	none (no result: TPT1 inh)
COc1ccc(NC(=O)Nc2c(C)noc2-c2ccccc2)cc1	TPT1 inh 41.7 | caTPT1 confirm inactive | RNase T1 inh inactive
Cc1cc(C)c(C)c(S(=O)(=O)N[C@@H](C)C(=O)OCC(=O)NC2CCCC(C)C2C)c1C (some centres not stated)	none (no result: TPT1 inh)
COc1cc(N=Nc2ccc(C(=O)N(C)C)cc2)c(C)cc1N	none (no result: TPT1 inh, IDE cell inh)
N#Cc1c(-c2ccccc2)cc(-c2ccccc2)[nH]c1=O	none
CS(=O)(=O)N1CC2CCCN2c2cc(C(F)(F)F)ccc21 (configuration not stated)	TPT1 inh 27.7 | caTPT1 confirm inactive | RNase T1 inh inactive
O=C(CCN1C(=O)/C(=C/c2cccs2)SC1=S)Nc1ccccn1	TPT1 inh 32.5, HNF4A DNA FP 33.3 | caTPT1 confirm 31.0 | RNase T1 inh 42.3
COc1ccc(S(=O)(=O)N(C)c2ccc(C(=O)Nc3ccccc3C(=O)N3CCOCC3)cc2)cc1OC	none
Cc1cc(C)c(S(=O)(=O)Nc2cccc(C(=O)O)c2)cc1S(=O)(=O)Nc1cccc(C(=O)O)c1	none
CNc1ccc(Br)cc(C(=O)/C=C/c2ccc(Cl)cc2Cl)c1=O	TPT1 inh 69 | caTPT1 confirm 58 | RNase T1 inh 72
COc1ccc(OC)c(/C=C2\Oc3cc(OCC(=O)N4CCC[C@H]4C(=O)O)ccc3C2=O)c1	none
CC1N(C)c2cccc3cccc(c23)N1C	TPT1 inh 31.6 | caTPT1 confirm inactive | RNase T1 inh inactive
CCC1C/C(=C/c2ccco2)C(=O)/C(=C/c2ccco2)C1 (configuration not stated)	TPT1 inh 68.0 (no result: IDE act, HNF4A DNA FP, CRFBP-R2 agonist) | caTPT1 confirm 75.2 | RNase T1 inh 80.2
C[C@H](CO)N1C[C@H](C)[C@H](CN(C)Cc2cncnc2)Oc2ncc(C#CC3(O)CCCC3)cc2C1=O	none (no result: IDE act, TPT1 inh, IDE cell inh)
COC(=O)C(C)n1nnc2sc(-c3ccccc3)cc2c1=O (configuration not stated)	TPT1 inh 26.2 | caTPT1 confirm 27.5 | RNase T1 inh 33.0
CC1CC/C(=C\c2ccc3c(c2)OCO3)C(=O)/C1=C/c1ccc2c(c1)OCO2 (configuration not stated)	TPT1 inh 30.8 | caTPT1 confirm inactive | RNase T1 inh inactive
CN(C)c1ccc(-c2csc(C(O)c3ccc(F)c(F)c3)n2)cc1 (configuration not stated)	none (no result: IDE act, TPT1 inh, IDE cell inh, CRFBP-R2 agonist)
O=C(CCCN1C(=O)/C(=C\c2cccs2)SC1=S)Nc1ccc(C(=O)O)cc1	none
COc1ccc(C(=O)/C=C/Nc2ccc(S(=O)(=O)Nc3cc(OC)nc(OC)n3)cc2)c(OC)c1	TPT1 inh 36 | caTPT1 confirm 39 | RNase T1 inh 50
Nc1c(C(=O)Nc2ccc(F)cc2)sc2nc(-c3ccco3)ccc12	TPT1 inh 28 | caTPT1 confirm 25 | RNase T1 inh 33
Cc1ccccc1-n1c(SCc2c(C)noc2C)nnc1-c1ccncc1	TPT1 inh 32.5 | caTPT1 confirm inactive | RNase T1 inh inactive
Cc1noc(C)c1NC(=O)Nc1cccc2c1O[C@@H](CN(C)C(=O)Nc1ccc3c(c1)OCO3)[C@@H](C)CN([C@H](C)CO)C2=O	none (no result: TPT1 inh)
COc1cccc(C(O)c2cnc(C(C)C)n2C)c1 (configuration not stated)	none
CCCCn1c(N)c(Br)c(=O)[nH]c1=O	none
CCOC(=O)Cc1csc(NC(=O)Cc2ccccc2[N+](=O)[O-])n1	none
CCC(=O)c1ccc(OC(=O)N2CCOCC2)cc1	none
NC(=O)N/N=C/c1ccc(N2CCOCC2)s1	TPT1 inh 81.0, HNF4A DNA FP 71.1 | caTPT1 confirm 123.2 | RNase T1 inh 129.8
COc1ccc(N/C=C(\C#N)S(=O)(=O)c2ccc(OC)cc2)cc1	none
COc1ccc(/C=N\Nc2ccc([N+](=O)[O-])cc2)c(C(=O)O)c1OC	TPT1 inh 37.7 | caTPT1 confirm 46.1 | RNase T1 inh 60.5
O=C(COc1ccc2ccc(=O)oc2c1)Nc1c(Cl)cccc1C(F)(F)F	none
Nc1ccc2c(c1)Cc1cc([N+](=O)[O-])ccc1-2	TPT1 inh 53, HNF4A DNA FP 37, CRFBP-R2 agonist 111 | caTPT1 confirm 56 | RNase T1 inh 65
COC(=O)c1sccc1NC(=O)c1ccc(OC)cc1	TPT1 inh 62.7 | caTPT1 confirm inactive | RNase T1 inh inactive
O=C(NNS(=O)(=O)c1ccccc1)c1ccc(S(=O)(=O)N2CCCCC2)cc1	TPT1 inh 40.2 | caTPT1 confirm inactive | RNase T1 inh inactive
Cc1cc2oc(=O)cc(CN3CCCc4ccccc43)c2cc1C	TPT1 inh 48.4 | caTPT1 confirm 43.3 | RNase T1 inh 53.1
